The source of these data is PubChem BioAssay AID1566 (Sanford-Burnham Center for Chemical Genomics, 2009).

Screen size: about 290,000 compounds; about 1,800 (0.62%) were called active. What follows is part of a selection rich in actives, with near analogues and random picks from the rest. Values without a mark were called inactive. Cut-off read from the data, not from the text of the source: active = inhibition above about 50%; inactive = the rest.

This assay can be described thus: NOD2 signaling inhibitors, cell-based, luminescence, uHTS, HEK293 (AID 1566). Conditions: HEK293 NOD2/NF-kB luciferase reporter, at 4 µM, active compounds read high.
For `COc1ccc(-c2noc(CN3CCOCC3)n2)cc1OC`, the inhibition is -8.7%.
`Cc1cccc(Nc2ncnc(N)c2[N+](=O)[O-])n1`: the inhibition was 32%.
In the case of `O=C(CCS(=O)(=O)c1ccccc1)NC1CCCCC1` it was -43.9%; in that of `Cc1ccccc1-c1cn(-c2ccccc2)c(=S)[nH]1`, -47.3%.
In the case of `O=C(O)COc1ccccc1/C=N/NC(=O)CSc1nc2ccccc2s1`, the inhibition was -0.7%.
In the case of `O=C(c1ccc(Sc2cccc(Cl)c2)c([N+](=O)[O-])c1)N1CCN(c2ccccn2)CC1` it was 9.4%; in that of `CCOC(=O)c1c(C)n(C)c2ccc(OCC(O)CN3CCN(C)CC3)cc12` (configuration not stated), -0.5%; in that of `CN1CCN(C(=O)C2CC(=O)N(c3ccc(Cl)cc3)C2)CC1` (configuration not stated), -8.8%.
Regarding `S=C(NCc1ccncc1)Nc1ccccc1`, the inhibition is 16.2%.
For `C/C(=C\c1ccccc1)CN1CCN(Cc2ccc(C)o2)C(CCO)C1` (configuration not stated), the inhibition was -6.3%.
`COc1ccc(N(CC(=O)N/N=C/c2ccc(N(C)C)cc2)S(=O)(=O)c2ccccc2)cc1`: the inhibition was -57%.
On to `COc1cc(/C=C2\SC(=O)N(CC(=O)Nc3cccc(C)c3)C2=O)cc([N+](=O)[O-])c1O`, for which the inhibition was 1.5%.
`Cc1no[n+]([O-])c1COc1ccc(/C=N/n2nnnc2N)cc1`: the inhibition was -31%.
Take `NC(=O)c1cnn(-c2cc(Oc3ccccc3)ncn2)c1N`: the inhibition was -54.7%.
To `CC(Oc1ccccc1)C(=O)NC1=NCCS1` (configuration not stated) belongs -34.9%.
`CCN(CC)c1nc(Nc2ccc([N+](=O)[O-])cc2)nc(N(CC)CC)n1`: the inhibition was 15.7%.
To `O=C(N/N=C/c1ccco1)c1ccc(NC(=O)c2ccccc2Cl)cc1` belongs -2.4%; to `Cc1nn(-c2ccc(NC(=O)c3ccncc3)cc2)c(C)c1Cl`, 50% (active); to `CCN(CCCNC(=O)C1CCN(S(=O)(=O)N2CCC3(CC2)OCCO3)CC1)c1ccccc1`, 5.4%.
As to `O=C(Nc1cccc2ccccc12)c1ccccc1Cl`, the inhibition was -7.8%.
Regarding `Cc1cc(C(=O)N/N=C/c2ccc([N+](=O)[O-])o2)c(C)o1`, the inhibition is 35.5%.
Consider `CC1=C(C(=O)OCc2ccccc2)C(c2cccc([N+](=O)[O-])c2)NC(=O)N1CCCCCC(=O)O` (configuration not stated), for which the inhibition was 10.6%.
Regarding `O=C(c1cccc(S(=O)(=O)N2CCCC2)c1)c1cccc(S(=O)(=O)N2CCCC2)c1`, the inhibition is 32.8%.
With `Cc1ccc(S(=O)(=O)NNC(=O)c2ccccc2O)cc1`, the inhibition is 8.4%.
For the compound `Cc1cc(C=C2C(=O)c3ccccc3C2=O)c(C)n1-c1cccc(C(=O)O)c1`, the inhibition was -11.1%.
Consider `CN1/C(=C\C=C(/C#N)C(=O)Nc2ccc(Cl)cc2)C(C)(C)c2ccccc21`, for which the inhibition was 50.6% (active).
As to `COc1ccc(/C=C2\CC/C(=C\c3ccc(OC)cc3OC)C2=O)c(OC)c1`, the inhibition was -4.6%.
In the case of `CCOCCCNC(=O)/C(C#N)=C/c1ccc(C(=O)OC)cc1`, the inhibition is 15.4%.
To `Cn1nccc1C(=O)NC1CCCc2c1cnn2-c1cc(F)cc(F)c1` (configuration not stated) belongs 30.4%; to `O=C(O)c1ccccc1C(=O)c1ccc(Oc2ccccc2)cc1`, -0.9%.
Consider `CCOC(=O)N1CCN(S(=O)(=O)N2CCCC(C(=O)NCCCN3CC(C)CC(C)C3)C2)CC1` (configuration not stated), for which the inhibition is -13.2%.
For `Cc1cc(C)c2nc(Cl)c(CN(Cc3ccco3)C(=O)Nc3ccccc3C)cc2c1`, the inhibition is -17.6%.
On to `COc1cc(NC(=O)c2cccs2)c(C(=O)OCC(=O)c2cc(C)n(-c3ccc(F)cc3)c2C)cc1OC`, for which the inhibition was 9.1%.
Regarding `O=C(NCCn1ccc2ccccc21)c1ccc(S(=O)(=O)N2CCCCC2)cc1`, the inhibition was -4.3%.
For `O=C1c2ccccc2C(=O)c2c1oc(C(F)(F)F)c2C(=O)c1ccccc1`, the inhibition was 77.4% (active).
For the compound `Cc1cc2ncn(C3CC(=O)N(C)C3=O)c2cc1C` (configuration not stated), the inhibition is 10.1%.
For `O=C(CCc1nc(-c2ccccc2F)no1)NCCN1CCOCC1`, the inhibition was 9.2%.
Consider `COc1ccccc1CNC(=O)C1CC(c2c(Cl)cccc2Cl)=NO1` (configuration not stated), for which the inhibition was 8.6%.
Consider `Oc1ccc2ccccc2c1/C=N/c1nccs1`, for which the inhibition is -2.7%.
As to `Cc1ccc(S(=O)(=O)Nc2nnc(C(C)(C)C)s2)cc1`, the inhibition is 20.9%.
In the case of `COc1cccc(/C=N/NC(=O)C[n+]2ccccc2)c1O`, the inhibition is 1%.
With `Cc1ccc(SCC2(O)CCN(S(=O)(=O)c3ccc(Cl)cc3)CC2)cc1`, the inhibition is 17.7%.
Take `O=C1CCN(C2CCN(Cc3nc(Cc4ccccc4F)no3)CC2)CCN1`: the inhibition is 5.8%.
`CC(C)(C)c1ccc(OC(=O)Nc2ccc(O)c(C(=O)O)c2)cc1`: the inhibition is 51.6% (active).
To `COc1cc(C(=O)Nc2scc(-c3ccc(C)cc3)c2C(=O)O)cc(OC)c1OC` belongs 42.9%; to `O=C(O)CNC(=S)N(Cc1ccccc1)Cc1ccccc1F`, 16.1%; to `COc1cc(/C=N\n2cnnc2)ccc1OCC(=O)Nc1ccc(C)cc1`, 12.5%.
In the case of `Clc1cccc(Cl)c1C[n+]1ccc2ccccc2c1`, the inhibition was 18.8%.
For the compound `CCN(Cc1ccccc1)C(=O)Cn1c(=O)n(CCC(=O)N2CCCCC2)c(=O)c2sccc21`, the inhibition was 1.5%.
In the case of `O=C(NCCc1ccccc1)C1CCCN(c2ncnc3c2nc2n3CCCCC2)C1` (configuration not stated) it was 18.5%; in that of `COc1ccc(CNC(=O)c2ccc3ccccc3n2)cc1`, 0.9%; in that of `O=C(c1ccco1)N1CCCC(c2nc3c(nnn3Cc3c(Cl)cccc3Cl)c(=O)[nH]2)C1` (configuration not stated), -43.2%.
For the compound `Cc1nn(-c2ccccc2)c(Cl)c1/C=N/NC(=O)OC(C)(C)C`, the inhibition is -73.9%.
To `O=C(COc1ccc(Cl)cc1Cl)Nc1ccc(Cl)cn1` belongs -209%; to `O=C(CSc1nc2ccccc2c(=O)[nH]1)Nc1cccc([N+](=O)[O-])c1`, 19.4%.
Turning to `CCOC(=O)c1sc2cccc(Cl)c2c1N`, the inhibition is 10.6%.
In the case of `Cc1cc(C2=NNC(=NC3CC3)SC2)c(C)n1Cc1ccco1` it was 85.3% (active); in that of `Cc1sc(NC(=O)c2cccc([N+](=O)[O-])c2)c(C(N)=O)c1-c1ccc(C(C)(C)C)cc1`, 7.8%; in that of `O=C(NC1CCCCCCC1)c1cc(F)c(F)cc1Cl`, -57.3%.
For `CCc1ccc(-c2cc(C)no2)cc1S(=O)(=O)N1CCOc2ccc(C)cc21`, the inhibition is 16.8%.
`CC(=O)N1CCN(c2ccc(NC(=S)NC(=O)COc3ccc(C(C)(C)C)cc3)cc2)CC1`: the inhibition is 68.1% (active).
In the case of `O=S(=O)(c1ccc(Cl)cc1)N1CCN(S(=O)(=O)N2CCCCCC2)CC1`, the inhibition was -1.1%.
On to `Cc1ccc(S(=O)(=O)N2CCCCC2)cc1NC(=O)CSc1ncnc2ccccc12`, for which the inhibition was -36.1%.
`CCCn1c(=O)c(C(=O)Nc2c(C)n(C)n(-c3ccccc3)c2=O)c(O)c2ccccc21`: the inhibition was 0.6%.
On to `CC(C)(C)C1=CC(=O)C(N2CCOCC2)=CC1=O`, for which the inhibition is 14.9%.
As to `COC(=O)CCn1nnc(-c2ccc(C)cc2)n1`, the inhibition was -23.2%.
Turning to `COc1cc(/C=C/C(=O)O)ccc1OCc1ccccc1C#N`, the inhibition is 18%.
In the case of `O=C(CCNS(=O)(=O)c1ccc(Br)cc1)NCCc1ccc(Cl)cc1` it was -1.7%.
For `COc1ccccc1CNC(=O)N1CCN(c2ccccc2C)CC1`, the inhibition was 71% (active).
Regarding `Cc1nn(-c2nc3ccccc3[nH]2)c(=O)c2ccccc12`, the inhibition is 87.2% (active).
As to `O=C(NCc1ccccc1)N1CCOCC1`, the inhibition is -1.5%.
To `Cc1cc(C2=NNC(=NC3CC3)SC2)c(C)n1-c1ccccc1F` belongs 88.9% (active); to `CC(C)CNC(=O)CN(c1ccccc1)S(=O)(=O)c1ccccc1[N+](=O)[O-]`, -10.6%; to `COc1cccc(C2CC(=O)NC(SC)=C2C#N)c1` (configuration not stated), 27.4%.
On to `CCOC(=O)c1c(N)sc(C(=O)N(CC)CC)c1C`, for which the inhibition is 2.6%.
In the case of `CCCCCCn1ccc(=N)cc1` it was 40.3%; in that of `COc1ccccc1NC(=O)CN1CCCCC1`, -4.7%; in that of `CSc1nc(N)c2c(C)c(C)sc2n1`, -1.2%.
In the case of `COc1ccc(NC(=O)CSc2ccc(-c3sc(C)nc3C)nn2)cc1`, the inhibition is 4.8%.
Turning to `CCCc1nc2ccccc2c(C(=O)OCC(=O)Nc2cccc(S(=O)(=O)N3CCOCC3)c2)c1CC`, the inhibition is -4.4%.
Consider `CCOC(=O)CC1C(=O)NCCN1c1nc2c(C)cccn2c(=O)c1/C=C1\SC(=S)N(C(C)CC)C1=O` (configuration not stated), for which the inhibition was 49%.
`Nc1ccc2c(c1)N=[N+]([O-])c1cc(N)ccc1C2`: the inhibition is 4.2%.
For `O=C(Nc1nnc(S(=O)(=O)N2CCCCC2)s1)c1ccc(Cl)cc1`, the inhibition is 47.8%.
In the case of `CCn1cc([N+](=O)[O-])c(C(=O)Nc2nc(-c3ccc(C)cc3)c(C)s2)n1`, the inhibition was 3%.
In the case of `CCn1cc(CNC(=O)c2ccc3nc(Cc4ccc(OC)cc4)oc3c2)cn1`, the inhibition is 54.1% (active).
With `Cc1cc(N2CCN(c3nc(-c4ccccc4)cs3)CC2)c2ccccc2n1`, the inhibition was 26.2%.
In the case of `CCOc1cc(/C=C2\NC(=S)N(C)C2=O)ccc1OCc1ccc(C(=O)O)cc1` it was -3%; in that of `COc1ccc(CC(=O)Nc2ccc3c(c2)CCC3)cc1`, 13.2%.
For the compound `Cc1cc(C(=O)OCC(=O)Nc2cc(S(=O)(=O)N(C)C)ccc2Cl)c2ccccc2n1`, the inhibition was 10.5%.
`COc1cc(OC)cc(C(=O)N[C@H](C(=O)NCc2ccco2)C(C)C)c1`: the inhibition was 4.8%.
Consider `CCSc1nsc(NC(=O)Nc2ccccc2F)n1`, for which the inhibition is -32.2%.
For `CCOC(=O)C1=C(c2ccccc2)O/C(=C(/C(=O)OC)C(F)(F)F)S1`, the inhibition is 5.4%.

The term inhibition denotes the relative decrease from the control value, in per cent.
